Experimental findings from paper PMC7862700, “An all-to-all approach to the identification of sequence-specific readers for epigenetic DNA modifications on cytosine” are described below.

What all share (assay): DAPPL (digital affinity profiling via proximity ligation, sequencing); 10 mM Tris-HCl pH 7.5, 50 mM NaCl, 1 mM DTT, 4% glycerol, room temperature, 30 min; GST-TFs on glutathione beads, 16-mer random dsDNA library, 0.1% formaldehyde crosslink after washing; high values mean tight binding
Experiment [1] addresses T1, FLI1 (Homo sapiens, UniProt Q01543 1-452).
T1 sequence: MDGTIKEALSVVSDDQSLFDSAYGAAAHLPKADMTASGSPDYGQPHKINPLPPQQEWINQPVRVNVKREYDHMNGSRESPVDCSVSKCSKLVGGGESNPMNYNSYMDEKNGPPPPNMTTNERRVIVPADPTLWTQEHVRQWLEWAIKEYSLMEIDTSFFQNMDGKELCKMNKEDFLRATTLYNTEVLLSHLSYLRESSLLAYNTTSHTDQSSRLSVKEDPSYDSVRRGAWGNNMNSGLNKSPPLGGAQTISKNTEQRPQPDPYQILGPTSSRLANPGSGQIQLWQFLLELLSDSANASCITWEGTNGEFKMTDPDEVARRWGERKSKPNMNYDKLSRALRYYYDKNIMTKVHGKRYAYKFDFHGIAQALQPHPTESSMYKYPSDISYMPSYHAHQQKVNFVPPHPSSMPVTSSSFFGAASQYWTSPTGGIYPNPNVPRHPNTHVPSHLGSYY
The note with it: protein: recombinant; tags: N-terminal GST; dsDNA, one strand shown. In a few lines:
(§1)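 Sequencing on an Illumina NextSeq500 followed washing, crosslinking with 0.1% formaldehyde, proximity ligation (BsaI/T4 ligase, 1 h, 37 °C) and PCR amplification of pools that had been incubated for 30 min at room temperature with 200 nmole of a random double-stranded 16-mer DNA library in Tris/NaCl/DTT/glycerol buffer. Each pool held DNA-barcoded human transcription factors, expressed in yeast as GST fusions and captured on glutathione beads, plus a tag-only sample. Binding signal is a hexamer's read frequency for a factor divided by its frequency in the tag-only sample.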

Experiment [2] deals with T2, ELK1 (Homo sapiens, UniProt P19419 1-428).
T2 sequence: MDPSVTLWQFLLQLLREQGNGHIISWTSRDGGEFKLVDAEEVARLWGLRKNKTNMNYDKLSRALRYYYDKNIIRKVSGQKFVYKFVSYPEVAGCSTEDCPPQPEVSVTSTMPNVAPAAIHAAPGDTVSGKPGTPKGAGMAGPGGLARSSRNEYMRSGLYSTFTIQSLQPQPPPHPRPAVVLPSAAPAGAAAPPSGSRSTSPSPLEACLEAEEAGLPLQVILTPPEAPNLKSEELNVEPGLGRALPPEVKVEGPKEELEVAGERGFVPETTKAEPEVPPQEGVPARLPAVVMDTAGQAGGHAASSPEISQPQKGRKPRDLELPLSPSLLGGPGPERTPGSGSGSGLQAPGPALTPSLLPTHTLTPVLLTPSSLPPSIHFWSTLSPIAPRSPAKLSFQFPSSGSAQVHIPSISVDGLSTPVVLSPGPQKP
The conditions noted are these: protein: recombinant; tags: N-terminal GST; dsDNA, one strand shown. In a few lines:
as §1

Experiment [3] deals with T3, GABPA (Homo sapiens, UniProt Q06546 1-454).
T3 sequence: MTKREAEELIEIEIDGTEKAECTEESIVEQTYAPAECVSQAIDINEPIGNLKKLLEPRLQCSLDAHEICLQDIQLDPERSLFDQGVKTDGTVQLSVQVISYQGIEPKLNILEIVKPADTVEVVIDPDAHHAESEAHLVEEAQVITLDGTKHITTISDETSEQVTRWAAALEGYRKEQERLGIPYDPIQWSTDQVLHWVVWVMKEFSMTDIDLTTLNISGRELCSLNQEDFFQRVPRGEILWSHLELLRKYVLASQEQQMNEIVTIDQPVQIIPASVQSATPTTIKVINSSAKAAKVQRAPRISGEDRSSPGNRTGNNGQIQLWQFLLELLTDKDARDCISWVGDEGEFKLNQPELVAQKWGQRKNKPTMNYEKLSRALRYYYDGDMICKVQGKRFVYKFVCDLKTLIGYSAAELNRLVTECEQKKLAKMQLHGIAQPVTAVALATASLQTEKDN
The conditions noted are these: protein: recombinant; tags: N-terminal GST; dsDNA, one strand shown. Summed up:
as §1

Experiment [4] deals with T4, ERG (Homo sapiens, UniProt P11308 1-479).
T4 sequence: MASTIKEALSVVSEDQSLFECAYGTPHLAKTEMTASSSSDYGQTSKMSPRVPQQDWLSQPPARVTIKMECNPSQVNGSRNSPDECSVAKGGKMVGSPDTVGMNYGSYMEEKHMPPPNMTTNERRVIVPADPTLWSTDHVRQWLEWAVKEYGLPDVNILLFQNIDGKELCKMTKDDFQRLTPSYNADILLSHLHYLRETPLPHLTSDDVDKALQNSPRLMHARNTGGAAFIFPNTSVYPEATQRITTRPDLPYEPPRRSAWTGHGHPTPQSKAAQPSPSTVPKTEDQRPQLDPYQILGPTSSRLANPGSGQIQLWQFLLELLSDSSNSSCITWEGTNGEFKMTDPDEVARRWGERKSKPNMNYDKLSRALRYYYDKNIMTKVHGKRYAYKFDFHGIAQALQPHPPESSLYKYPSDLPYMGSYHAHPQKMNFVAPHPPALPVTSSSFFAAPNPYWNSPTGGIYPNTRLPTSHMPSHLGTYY
The note with it: protein: recombinant; tags: N-terminal GST; dsDNA, one strand shown. In a few lines:
as §1

The target in experiment [5] is ELF1 (Homo sapiens, UniProt P32519 1-619). The note with it: protein: recombinant; tags: N-terminal GST; dsDNA, one strand shown. Summed up:
as §1

For experiment [6], the target named is T5, EHF (Homo sapiens, UniProt Q9NZC4 1-300).
T5 sequence: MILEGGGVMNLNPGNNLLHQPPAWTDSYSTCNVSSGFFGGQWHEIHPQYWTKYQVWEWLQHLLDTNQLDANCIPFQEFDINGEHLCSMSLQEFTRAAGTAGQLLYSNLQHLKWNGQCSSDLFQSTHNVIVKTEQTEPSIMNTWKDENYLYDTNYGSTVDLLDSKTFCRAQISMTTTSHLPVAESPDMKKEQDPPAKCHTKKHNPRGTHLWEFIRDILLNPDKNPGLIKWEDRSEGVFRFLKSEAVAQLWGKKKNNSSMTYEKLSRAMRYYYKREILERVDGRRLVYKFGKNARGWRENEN
The note with it: protein: recombinant; tags: N-terminal GST; dsDNA, one strand shown. Summed up:
as §1

The target of experiment [7] is SPI1 (Homo sapiens, UniProt P17947 1-270). The conditions noted are these: protein: recombinant; tags: N-terminal GST; dsDNA, one strand shown. In a few lines: as §1
Experiment [8] concerns the target SPIB (Homo sapiens, UniProt Q01892 1-262). The note with it: protein: recombinant; tags: N-terminal GST; dsDNA, one strand shown. In a few lines:
as §1

In experiment [9] the target is T6, ELK3 (Homo sapiens, UniProt P41970 1-407).
T6 sequence: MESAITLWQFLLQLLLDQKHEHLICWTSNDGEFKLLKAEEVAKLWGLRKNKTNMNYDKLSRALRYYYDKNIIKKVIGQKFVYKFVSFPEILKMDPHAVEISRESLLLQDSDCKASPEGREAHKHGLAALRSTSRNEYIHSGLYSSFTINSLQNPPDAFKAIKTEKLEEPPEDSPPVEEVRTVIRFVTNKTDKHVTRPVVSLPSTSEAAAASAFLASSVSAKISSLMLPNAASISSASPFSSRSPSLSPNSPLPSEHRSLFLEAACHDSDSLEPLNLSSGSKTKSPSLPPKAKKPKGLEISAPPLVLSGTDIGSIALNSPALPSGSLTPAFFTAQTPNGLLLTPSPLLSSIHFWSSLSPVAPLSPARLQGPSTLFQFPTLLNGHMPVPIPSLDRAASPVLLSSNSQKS
The conditions noted are these: protein: recombinant; tags: N-terminal GST; dsDNA, one strand shown. In a few lines:
as §1

In experiment [10] the target is T7, FEV (Homo sapiens, UniProt Q99581 1-238).
T7 sequence: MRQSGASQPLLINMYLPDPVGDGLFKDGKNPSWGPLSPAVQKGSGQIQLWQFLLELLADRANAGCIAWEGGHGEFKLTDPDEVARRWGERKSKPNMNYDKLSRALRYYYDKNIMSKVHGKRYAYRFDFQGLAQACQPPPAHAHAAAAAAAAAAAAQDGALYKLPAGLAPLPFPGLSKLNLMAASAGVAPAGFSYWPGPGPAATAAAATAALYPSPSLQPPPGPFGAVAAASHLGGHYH
The note with it: protein: recombinant; tags: N-terminal GST; dsDNA, one strand shown. Summed up:
as §1

In experiment [11] the target is ETV5 (Homo sapiens, UniProt P41161 1-510). The conditions noted are these: protein: recombinant; tags: N-terminal GST; dsDNA, one strand shown. In a few lines:
as §1

Experiment [12] concerns the target HSF1 (Homo sapiens, UniProt Q00613 1-529). The note with it: protein: recombinant; tags: N-terminal GST; chain copies: 3; dsDNA, one strand shown. In a few lines:
as §1

Experiment [13] deals with T8, SPIC (Homo sapiens, UniProt Q8N5J4 1-248).
T8 sequence: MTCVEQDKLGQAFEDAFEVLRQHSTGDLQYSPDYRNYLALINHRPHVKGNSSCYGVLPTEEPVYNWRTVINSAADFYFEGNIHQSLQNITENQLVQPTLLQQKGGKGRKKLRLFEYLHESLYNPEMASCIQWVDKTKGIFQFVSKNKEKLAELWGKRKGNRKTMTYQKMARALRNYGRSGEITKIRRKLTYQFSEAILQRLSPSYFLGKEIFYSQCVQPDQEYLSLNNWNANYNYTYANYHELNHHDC
The note with it: protein: recombinant; tags: N-terminal GST; dsDNA, one strand shown. Summed up: as §1

Experiment [14] addresses ELF4 (Homo sapiens, UniProt Q99607 1-663). The conditions noted are these: protein: recombinant; tags: N-terminal GST; dsDNA, one strand shown. In a few lines: as §1
Experiment [15] deals with T9, ELK4 (Homo sapiens, UniProt P28324-2 1-405).
T9 sequence: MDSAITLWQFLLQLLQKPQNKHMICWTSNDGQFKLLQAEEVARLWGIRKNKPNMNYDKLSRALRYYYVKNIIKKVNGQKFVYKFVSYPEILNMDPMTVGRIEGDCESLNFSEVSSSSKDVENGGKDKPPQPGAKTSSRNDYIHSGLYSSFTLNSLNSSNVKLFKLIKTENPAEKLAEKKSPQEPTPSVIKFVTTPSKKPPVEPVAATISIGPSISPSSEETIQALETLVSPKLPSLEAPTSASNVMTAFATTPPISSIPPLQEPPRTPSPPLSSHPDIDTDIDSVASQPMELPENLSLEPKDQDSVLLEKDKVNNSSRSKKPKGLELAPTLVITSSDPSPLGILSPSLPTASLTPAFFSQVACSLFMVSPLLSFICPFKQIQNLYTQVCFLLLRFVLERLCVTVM
The note with it: protein: recombinant; tags: N-terminal GST; dsDNA, one strand shown. In a few lines: as §1

Experiment [16] has as its target T10, ETV2 (Homo sapiens, UniProt O00321 1-342).
T10 sequence: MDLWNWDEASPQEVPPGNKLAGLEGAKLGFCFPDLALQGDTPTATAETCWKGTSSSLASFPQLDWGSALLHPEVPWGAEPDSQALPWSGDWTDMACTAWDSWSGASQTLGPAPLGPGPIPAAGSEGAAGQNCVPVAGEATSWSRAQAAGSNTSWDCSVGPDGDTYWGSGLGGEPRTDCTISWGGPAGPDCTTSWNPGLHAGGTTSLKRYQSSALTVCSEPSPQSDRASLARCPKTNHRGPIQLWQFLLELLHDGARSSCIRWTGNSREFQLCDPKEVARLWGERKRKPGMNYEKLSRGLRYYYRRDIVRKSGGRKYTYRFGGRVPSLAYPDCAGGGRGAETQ
The conditions noted are these: protein: recombinant; tags: N-terminal GST; dsDNA, one strand shown. Summed up:
as §1

For experiment [17], the target named is T11, ELF3 (Homo sapiens, UniProt P78545 1-371).
T11 sequence: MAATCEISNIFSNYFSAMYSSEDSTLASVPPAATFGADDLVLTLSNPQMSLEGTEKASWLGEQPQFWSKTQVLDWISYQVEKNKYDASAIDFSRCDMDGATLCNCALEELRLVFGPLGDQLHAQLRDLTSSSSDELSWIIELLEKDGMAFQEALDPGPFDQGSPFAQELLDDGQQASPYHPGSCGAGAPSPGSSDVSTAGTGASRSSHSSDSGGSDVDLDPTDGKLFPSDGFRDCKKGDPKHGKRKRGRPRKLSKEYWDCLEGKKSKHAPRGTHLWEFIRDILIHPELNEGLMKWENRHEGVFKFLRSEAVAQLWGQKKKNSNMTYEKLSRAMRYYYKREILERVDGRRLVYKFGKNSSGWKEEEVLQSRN
The conditions noted are these: protein: recombinant; tags: N-terminal GST; dsDNA, one strand shown. Summed up:
as §1

For experiment [18], the target named is ETV1 (Homo sapiens, UniProt P50549 1-477). The conditions noted are these: protein: recombinant; tags: N-terminal GST; dsDNA, one strand shown. Summed up:
as §1

SPIB, sequence (Q01892 whole entry): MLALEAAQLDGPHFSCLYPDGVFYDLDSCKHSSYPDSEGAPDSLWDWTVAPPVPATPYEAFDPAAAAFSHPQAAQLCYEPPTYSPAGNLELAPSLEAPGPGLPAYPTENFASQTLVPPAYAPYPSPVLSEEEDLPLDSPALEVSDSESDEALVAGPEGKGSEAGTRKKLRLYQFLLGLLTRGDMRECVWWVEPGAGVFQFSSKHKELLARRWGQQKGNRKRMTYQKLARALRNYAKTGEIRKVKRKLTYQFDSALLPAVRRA
ETV1, sequence (P50549 whole entry): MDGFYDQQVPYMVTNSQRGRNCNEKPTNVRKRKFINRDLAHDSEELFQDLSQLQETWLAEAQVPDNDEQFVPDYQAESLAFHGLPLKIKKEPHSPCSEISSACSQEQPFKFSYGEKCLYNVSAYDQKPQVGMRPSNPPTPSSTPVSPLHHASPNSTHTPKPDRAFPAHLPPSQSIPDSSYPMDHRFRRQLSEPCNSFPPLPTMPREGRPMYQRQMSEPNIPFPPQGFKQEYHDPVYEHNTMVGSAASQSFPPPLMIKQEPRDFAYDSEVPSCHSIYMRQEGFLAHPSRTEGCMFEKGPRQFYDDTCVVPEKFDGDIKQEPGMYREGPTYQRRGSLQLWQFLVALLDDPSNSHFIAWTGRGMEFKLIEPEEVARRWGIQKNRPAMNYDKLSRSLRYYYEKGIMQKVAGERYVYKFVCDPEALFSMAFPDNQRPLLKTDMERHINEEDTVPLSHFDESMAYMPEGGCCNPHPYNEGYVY
ETV5, sequence (P41161 whole entry): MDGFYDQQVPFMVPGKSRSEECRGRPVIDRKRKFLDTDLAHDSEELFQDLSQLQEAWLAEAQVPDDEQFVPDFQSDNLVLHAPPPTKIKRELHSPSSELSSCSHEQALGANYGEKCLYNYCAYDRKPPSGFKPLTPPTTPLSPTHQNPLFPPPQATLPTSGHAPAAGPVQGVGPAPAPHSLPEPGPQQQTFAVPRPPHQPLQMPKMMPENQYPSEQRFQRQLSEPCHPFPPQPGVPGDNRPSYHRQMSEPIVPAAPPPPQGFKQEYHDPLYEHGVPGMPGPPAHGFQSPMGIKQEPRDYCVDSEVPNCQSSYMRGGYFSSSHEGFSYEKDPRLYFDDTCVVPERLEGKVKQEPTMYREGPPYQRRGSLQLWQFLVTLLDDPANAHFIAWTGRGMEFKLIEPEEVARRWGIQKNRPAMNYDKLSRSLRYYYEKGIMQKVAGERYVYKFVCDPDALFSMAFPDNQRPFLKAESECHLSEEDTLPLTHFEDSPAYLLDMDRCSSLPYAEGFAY
HSF1, sequence (Q00613 whole entry): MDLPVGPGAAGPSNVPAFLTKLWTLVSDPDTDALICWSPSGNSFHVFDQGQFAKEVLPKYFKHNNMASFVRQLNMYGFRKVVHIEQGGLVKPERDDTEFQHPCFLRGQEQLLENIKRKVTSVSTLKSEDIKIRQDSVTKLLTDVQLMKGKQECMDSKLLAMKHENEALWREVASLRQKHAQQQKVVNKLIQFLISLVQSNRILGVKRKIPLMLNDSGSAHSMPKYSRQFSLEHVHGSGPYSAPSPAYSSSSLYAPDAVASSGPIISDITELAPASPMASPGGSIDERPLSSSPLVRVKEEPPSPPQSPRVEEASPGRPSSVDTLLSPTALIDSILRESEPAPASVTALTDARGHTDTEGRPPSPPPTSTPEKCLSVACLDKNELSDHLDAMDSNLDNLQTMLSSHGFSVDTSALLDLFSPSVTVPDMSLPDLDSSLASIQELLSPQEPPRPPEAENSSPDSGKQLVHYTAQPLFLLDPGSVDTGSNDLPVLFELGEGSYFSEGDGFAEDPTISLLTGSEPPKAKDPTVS
ELF1, sequence (P32519 whole entry): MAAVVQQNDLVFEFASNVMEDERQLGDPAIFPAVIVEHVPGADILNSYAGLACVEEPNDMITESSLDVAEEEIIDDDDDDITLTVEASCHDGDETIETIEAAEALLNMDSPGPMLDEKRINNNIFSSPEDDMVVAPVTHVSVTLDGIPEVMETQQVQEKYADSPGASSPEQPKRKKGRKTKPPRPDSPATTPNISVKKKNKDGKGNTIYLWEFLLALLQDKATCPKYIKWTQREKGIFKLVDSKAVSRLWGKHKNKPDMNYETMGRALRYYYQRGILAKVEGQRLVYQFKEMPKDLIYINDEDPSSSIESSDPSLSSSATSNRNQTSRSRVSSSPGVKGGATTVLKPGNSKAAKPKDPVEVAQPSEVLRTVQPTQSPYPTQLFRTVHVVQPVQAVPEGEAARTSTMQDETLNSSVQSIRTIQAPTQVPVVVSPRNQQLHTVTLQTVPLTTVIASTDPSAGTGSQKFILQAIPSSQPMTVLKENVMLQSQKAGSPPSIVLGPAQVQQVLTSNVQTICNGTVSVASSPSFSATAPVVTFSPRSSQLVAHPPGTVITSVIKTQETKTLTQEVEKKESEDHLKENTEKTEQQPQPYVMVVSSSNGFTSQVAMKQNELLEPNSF
ELF4, sequence (Q99607 whole entry): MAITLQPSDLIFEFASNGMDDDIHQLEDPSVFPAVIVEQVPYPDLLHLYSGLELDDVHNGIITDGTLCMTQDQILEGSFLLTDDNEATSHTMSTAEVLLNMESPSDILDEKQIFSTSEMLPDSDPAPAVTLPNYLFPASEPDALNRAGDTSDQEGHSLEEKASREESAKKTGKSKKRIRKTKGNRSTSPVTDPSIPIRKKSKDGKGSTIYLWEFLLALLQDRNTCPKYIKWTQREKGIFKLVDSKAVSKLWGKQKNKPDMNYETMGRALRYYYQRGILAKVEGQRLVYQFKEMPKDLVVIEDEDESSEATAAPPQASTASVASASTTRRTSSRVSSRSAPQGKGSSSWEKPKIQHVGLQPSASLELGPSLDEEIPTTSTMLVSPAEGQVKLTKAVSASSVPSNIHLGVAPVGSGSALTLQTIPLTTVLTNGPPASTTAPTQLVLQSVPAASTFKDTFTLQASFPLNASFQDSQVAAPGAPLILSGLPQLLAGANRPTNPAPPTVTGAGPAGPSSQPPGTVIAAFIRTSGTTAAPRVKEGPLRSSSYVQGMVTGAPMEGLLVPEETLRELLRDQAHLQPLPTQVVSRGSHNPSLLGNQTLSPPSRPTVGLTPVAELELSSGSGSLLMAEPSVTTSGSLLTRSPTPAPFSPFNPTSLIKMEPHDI

In the case of CCATTC, the binding signal was 1.22 fold enrichment (6-mer frequency, TF over GST control) in experiment [1]; 1.09 fold enrichment (6-mer frequency, TF over GST control) in [2]; 1.1 fold enrichment (6-mer frequency, TF over GST control) in experiment [3]; 1.2 fold enrichment (6-mer frequency, TF over GST control) in experiment [4]; 1.17 fold enrichment (6-mer frequency, TF over GST control) in experiment [5]; 1.07 fold enrichment (6-mer frequency, TF over GST control) in experiment [6]. Moreover, the binding signal in experiment [7] was 1.16 fold enrichment (6-mer frequency, TF over GST control); in experiment [8], 1.09 fold enrichment (6-mer frequency, TF over GST control); in [9], 1.29 fold enrichment (6-mer frequency, TF over GST control); in experiment [10] it was 1.06 fold enrichment (6-mer frequency, TF over GST control); in experiment [11], 1.11 fold enrichment (6-mer frequency, TF over GST control); in experiment [12], 1.15 fold enrichment (6-mer frequency, TF over GST control). Also, the binding signal was 1.14 fold enrichment (6-mer frequency, TF over GST control) in [13]; 1.18 fold enrichment (6-mer frequency, TF over GST control) in experiment [14]; 1.22 fold enrichment (6-mer frequency, TF over GST control) in [15]; 1.25 fold enrichment (6-mer frequency, TF over GST control) in experiment [16]; 1.05 fold enrichment (6-mer frequency, TF over GST control) in experiment [17]; 1.14 fold enrichment (6-mer frequency, TF over GST control) in experiment [18].
